# From PubChem BioAssay
# A number with no mark means an inactive call. The rule behind the calls is not given here.
# Target: Pantothenate synthetase (Mycobacterium tuberculosis (strain ATCC 25618 / H37Rv)) (UniProt P9WIL5)
# Experiment: Coupled enzyme confirmation of inhibitors against recombinant Mtb PanC (AID 375);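 note: 0% = full reaction with vehicle and 100% = no enzyme background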
# Details: coupled enzyme assay; at 10 µM, active compounds read high
# Chain of Pantothenate synthetase (Mycobacterium tuberculosis (strain ATCC 25618 / H37Rv)) (P9WIL5 whole entry, looked up): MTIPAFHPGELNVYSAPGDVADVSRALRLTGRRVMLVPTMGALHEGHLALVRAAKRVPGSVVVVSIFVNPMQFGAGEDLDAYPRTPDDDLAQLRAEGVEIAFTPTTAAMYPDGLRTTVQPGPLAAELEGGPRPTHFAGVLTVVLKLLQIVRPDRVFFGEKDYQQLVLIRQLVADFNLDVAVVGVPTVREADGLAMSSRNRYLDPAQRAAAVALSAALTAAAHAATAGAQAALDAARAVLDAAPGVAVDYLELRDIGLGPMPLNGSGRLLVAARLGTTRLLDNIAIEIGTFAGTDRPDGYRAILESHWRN
row,Structure (SMILES),inhibition
1,Cc1nc2sc(C(c3cccc(F)c3)N3CCOCC3)c(O)n2n1 (configuration not stated),0%
2,COC(=O)c1ccc(NC(=O)CN2CCCC2)cc1,0%
3,CC(=O)Nc1ccc(Oc2ccc3nc(C)[nH]c3c2)cc1,0%
4,O=C(NCC1COCCO1)C1CCN(S(=O)(=O)c2ccccc2)CC1 (configuration not stated),3%
5,COCCn1c(NCc2ccc(C)cc2)nc2c1c(=O)[nH]c(=O)n2C,10%
6,O=S(=O)(NCCCCCNS(=O)(=O)c1ccccc1)c1ccccc1,6%
7,CCc1c(C)nc2ncnn2c1N1CCC(C(=O)NCc2cccc(OC)c2)CC1,0%
8,Cc1cc2c(c(=O)n1CCN(C)C)C(c1ccncc1)C(C#N)=C(N)O2 (configuration not stated),0%
9,CN(C)CC(O)COc1ccc(-c2ccc(C#N)cc2)cc1 (configuration not stated),3%
10,Nc1ccc(C(=O)OCCCc2nc3ccccc3[nH]2)cc1,3%
11,Cc1nc2ccccc2c2oc(C(=O)N3CCN(C(=O)c4ccco4)CC3)cc12,0%
12,O=C(c1cnsn1)N1CCN(c2ccccn2)CC1,0%
13,COc1ccccc1CN1C(=S)SC(C)(C)C1NO (configuration not stated),0%
14,CCOC(=O)Nc1c(C(=O)OC)[nH]c2cccc(OC)c12,0%
15,Nc1c(S(=O)(=O)c2cccs2)c2nc3ccccc3nc2n1CC1CCCO1 (configuration not stated),0%
16,C=CCN(C(=O)CNC(=O)c1ccco1)C(C(=O)NC1CCCCC1)c1ccccc1F (configuration not stated),0%
17,COc1ccc(-c2nc3cc(NC(=O)Cc4ccc(OC)c(OC)c4)ccc3o2)cc1,0%
